Results on three substances are retold here after paper PMC12350791.

Sequence of GART, P22102 (P22102 whole entry): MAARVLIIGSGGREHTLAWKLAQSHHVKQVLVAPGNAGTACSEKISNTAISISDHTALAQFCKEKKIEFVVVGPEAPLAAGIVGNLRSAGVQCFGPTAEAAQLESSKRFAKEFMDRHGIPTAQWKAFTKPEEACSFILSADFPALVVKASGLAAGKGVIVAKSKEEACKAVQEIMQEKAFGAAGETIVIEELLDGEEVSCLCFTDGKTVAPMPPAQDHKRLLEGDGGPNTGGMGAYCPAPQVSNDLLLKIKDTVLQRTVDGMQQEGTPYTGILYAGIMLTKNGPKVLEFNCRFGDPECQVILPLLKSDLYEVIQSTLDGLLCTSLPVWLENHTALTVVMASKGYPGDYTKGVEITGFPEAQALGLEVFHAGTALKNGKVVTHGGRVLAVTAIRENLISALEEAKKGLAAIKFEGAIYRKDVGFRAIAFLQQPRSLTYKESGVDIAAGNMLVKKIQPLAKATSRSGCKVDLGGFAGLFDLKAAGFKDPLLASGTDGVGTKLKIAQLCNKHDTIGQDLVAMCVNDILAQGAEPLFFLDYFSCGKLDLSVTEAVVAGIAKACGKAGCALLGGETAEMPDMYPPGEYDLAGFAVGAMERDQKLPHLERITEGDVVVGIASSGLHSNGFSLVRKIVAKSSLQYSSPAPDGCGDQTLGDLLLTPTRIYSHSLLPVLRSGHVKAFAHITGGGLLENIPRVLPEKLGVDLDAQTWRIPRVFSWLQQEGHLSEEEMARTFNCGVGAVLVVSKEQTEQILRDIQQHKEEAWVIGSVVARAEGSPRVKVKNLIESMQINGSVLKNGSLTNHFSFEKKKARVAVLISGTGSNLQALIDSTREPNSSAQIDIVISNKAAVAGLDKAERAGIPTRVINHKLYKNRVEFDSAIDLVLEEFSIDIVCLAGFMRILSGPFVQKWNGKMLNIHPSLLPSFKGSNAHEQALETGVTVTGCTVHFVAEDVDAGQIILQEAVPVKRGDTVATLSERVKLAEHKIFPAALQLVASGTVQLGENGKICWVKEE
Sequence of HNRNPDL, O14979 (O14979 whole entry): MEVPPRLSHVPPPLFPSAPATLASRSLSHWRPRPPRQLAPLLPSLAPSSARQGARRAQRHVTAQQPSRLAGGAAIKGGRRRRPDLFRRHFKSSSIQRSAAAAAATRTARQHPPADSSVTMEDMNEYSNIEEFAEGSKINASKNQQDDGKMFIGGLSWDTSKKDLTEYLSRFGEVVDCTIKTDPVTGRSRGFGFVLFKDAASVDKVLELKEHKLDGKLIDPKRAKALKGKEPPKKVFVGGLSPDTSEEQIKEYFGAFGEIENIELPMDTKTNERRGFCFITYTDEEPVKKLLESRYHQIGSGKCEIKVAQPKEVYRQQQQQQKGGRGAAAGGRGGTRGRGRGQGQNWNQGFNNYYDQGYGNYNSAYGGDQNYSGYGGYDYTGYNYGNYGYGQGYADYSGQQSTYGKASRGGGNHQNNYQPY
Sequence of HNRNPR, O43390 (O43390 whole entry): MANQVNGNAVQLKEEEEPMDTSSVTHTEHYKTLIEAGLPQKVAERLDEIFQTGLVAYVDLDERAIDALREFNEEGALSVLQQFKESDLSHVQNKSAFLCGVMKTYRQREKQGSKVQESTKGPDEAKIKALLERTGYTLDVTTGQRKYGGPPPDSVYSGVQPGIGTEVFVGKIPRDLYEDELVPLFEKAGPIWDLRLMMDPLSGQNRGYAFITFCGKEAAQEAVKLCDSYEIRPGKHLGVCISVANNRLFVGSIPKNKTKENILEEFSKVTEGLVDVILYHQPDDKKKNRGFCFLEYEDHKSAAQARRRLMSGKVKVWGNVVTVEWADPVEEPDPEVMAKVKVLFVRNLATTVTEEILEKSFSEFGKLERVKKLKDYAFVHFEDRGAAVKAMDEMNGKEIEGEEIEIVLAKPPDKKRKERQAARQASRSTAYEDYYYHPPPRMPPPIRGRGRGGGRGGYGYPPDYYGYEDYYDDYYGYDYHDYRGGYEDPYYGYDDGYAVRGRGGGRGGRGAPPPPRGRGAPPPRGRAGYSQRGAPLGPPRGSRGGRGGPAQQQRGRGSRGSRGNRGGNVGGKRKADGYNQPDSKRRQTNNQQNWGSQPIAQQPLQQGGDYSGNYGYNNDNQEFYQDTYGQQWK

In the assay the target is HNRNPU (UniProt Q00839). Kind of assay: cross-linking mass spectrometry. The note with it: DSBSO, in cells or nuclear extract, not told apart.
Sequence of HNRNPU (Q00839 whole entry): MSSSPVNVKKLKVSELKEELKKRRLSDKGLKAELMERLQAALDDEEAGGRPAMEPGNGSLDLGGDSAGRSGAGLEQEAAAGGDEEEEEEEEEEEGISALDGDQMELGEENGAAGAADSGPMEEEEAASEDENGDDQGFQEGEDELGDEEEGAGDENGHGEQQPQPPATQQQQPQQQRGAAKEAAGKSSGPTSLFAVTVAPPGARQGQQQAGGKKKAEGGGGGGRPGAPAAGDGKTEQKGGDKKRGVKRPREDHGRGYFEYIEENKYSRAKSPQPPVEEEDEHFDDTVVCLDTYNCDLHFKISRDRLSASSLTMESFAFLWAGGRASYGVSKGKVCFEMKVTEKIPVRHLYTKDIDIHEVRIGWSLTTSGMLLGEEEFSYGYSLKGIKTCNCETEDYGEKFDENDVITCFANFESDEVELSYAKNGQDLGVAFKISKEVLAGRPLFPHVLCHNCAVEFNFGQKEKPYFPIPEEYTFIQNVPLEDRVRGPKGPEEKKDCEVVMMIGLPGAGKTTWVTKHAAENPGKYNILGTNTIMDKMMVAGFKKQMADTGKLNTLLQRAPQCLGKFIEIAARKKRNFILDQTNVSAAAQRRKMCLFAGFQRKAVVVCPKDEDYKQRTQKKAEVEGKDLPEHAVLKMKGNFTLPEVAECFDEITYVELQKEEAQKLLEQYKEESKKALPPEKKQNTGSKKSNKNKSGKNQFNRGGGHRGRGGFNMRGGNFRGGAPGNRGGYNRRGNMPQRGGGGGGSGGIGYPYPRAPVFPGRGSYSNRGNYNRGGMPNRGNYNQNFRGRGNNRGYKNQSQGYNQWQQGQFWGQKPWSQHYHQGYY
For the substance GART, P22102, the cross-linked residues result is given as “K251 - K331”.

As for HNRNPDL, O14979, the cross-linked residues entry was “K302 - K352”.

Consider HNRNPR, O43390, for which the cross-linked residues entry is reported as “K359 - K181”.
